RGS16-Gao – modulators of RGS16 binding to Galphao, primary screen, biochemical, human proteins, multiplexed bead flow cytometry; Regulator of G-protein signaling 16 (Homo sapiens) + Guanine nucleotide-binding protein …; hit rate 0.38% among 220,000; bead-based flow cytometry RGS16-Galphao binding, fluorescence; actives lie on both sides; binding response (% of control), % at 10 µM;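 further: Galphao activated by GDP with aluminum fluoride before binding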
Target sequence (O15492 whole entry, looked up): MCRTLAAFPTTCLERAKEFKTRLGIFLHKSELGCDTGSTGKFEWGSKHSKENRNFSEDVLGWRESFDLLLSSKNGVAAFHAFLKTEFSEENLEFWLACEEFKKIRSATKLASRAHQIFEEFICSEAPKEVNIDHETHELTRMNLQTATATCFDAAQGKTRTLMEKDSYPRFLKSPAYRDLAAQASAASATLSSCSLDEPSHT
Target sequence (P09471 whole entry, looked up): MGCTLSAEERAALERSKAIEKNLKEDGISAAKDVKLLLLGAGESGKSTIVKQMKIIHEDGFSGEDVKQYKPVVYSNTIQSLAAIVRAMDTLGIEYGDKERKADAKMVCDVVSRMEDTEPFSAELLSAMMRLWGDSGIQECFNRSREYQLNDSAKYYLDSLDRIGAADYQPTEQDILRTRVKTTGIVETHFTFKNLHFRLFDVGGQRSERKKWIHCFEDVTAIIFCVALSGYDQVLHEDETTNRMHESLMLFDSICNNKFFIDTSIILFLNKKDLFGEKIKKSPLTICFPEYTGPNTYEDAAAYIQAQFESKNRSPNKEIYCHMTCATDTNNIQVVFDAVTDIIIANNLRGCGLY
RGS7-Gao – RGS7-Galphao binding modulators, primary screen, biochemical, multiplexed bead flow cytometry | binding response (% of control), % at 10 µM | hit rate 0.35% among 220,000 | actives lie on both sides | AID 1439, 2008 | Guanine nucleotide-binding protein G(o) subunit alpha (Homo sapiens), P09471; in the data active means binding response below about 49% or above about 150%; inconclusive means no clear call, values can overlap the other calls; inactive means in between;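 further: fluorescent Galphao held in activated GDP-AlF4 state binding bead-coupled RGS7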
Target sequence (P09471 whole entry, looked up): as above
RGS8-Gao – RGS8-Galphao binding modulators, primary screen, biochemical, multiplexed bead flow cytometry; AID 1423, 2008; actives lie on both sides; Guanine nucleotide-binding protein G(o) subunit alpha (Homo sapiens), P09471; hit rate 0.34% among 220,000; response (percent of control binding), % at 10 µM; in the data active means response below about 60% or above about 140%; inactive means in between;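 further: Galphao activated as the GDP aluminium fluoride complex binding bead-coupled RGS8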
Avidin bead fluor – green autofluorescence of compounds with avidin beads – biophysical, 488/530 nm, flow cytometry, artefact control, profiling panel. compound fluorescence 488/530 nm; active compounds read high. fluorescence (KMESF) at 10 µM. hit rate 0.38% among 220,000; in the data active means fluorescence above about 47
RGS4-Gao reg – modulators of RGS4 binding to Galphao, primary screen, biochemical, multiplexed bead flow cytometry; Guanine nucleotide-binding protein G(o) subunit alpha (Homo sapiens), P09471; hit rate 0.33% among 220,000; actives lie on both sides; binding response (% of control), % at 10 µM; in the data active means binding response below about 49% or above about 150%; inactive means in between;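 further: fluorescent Galphao activated with aluminum fluoride binding bead-coupled RGS4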
GSH fluor – compound fluorescence on glutathione beads, profiling panel, artefact control, biophysical, 488/530 nm, flow cytometry | AID 1776, 2009 | fluorescence (KMESF) at 10 µM | hit rate 0.25% among 190,000 | GSH beads flow cytometry, compound fluorescence 488/530 nm; active compounds read high; in the data active means fluorescence above about 89;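 further: glutathione beads carrying GST-tagged Bcl family fusion proteins plus one bare bead set; values are compound well signal with DMSO vehicle wells as background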
RGS4-Gao HTS – modulators of RGS–Galpha-o binding, primary screen, biochemical, multiplexed beads, flow cytometry, RGS4/7/8/16/19. shares compounds with RGS16-Gao. multiplexed bead flow cytometry. AID 1504, 2009. hit rate 99% among 1,600. RGS4–Galpha-o binding response, % at 10 µM;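 further: fluorescently labeled Galpha-o bound to GDP with aluminium fluoride binding biotinylated RGS beads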
Avidin counter – disruption of biotin probe capture by avidin, counter-screen for RGS protein interaction modulators, biochemical, flow cytometry, bead-based; shares compounds with RGS16-Gao; streptavidin beads, fluorescein-biotin binding; inhibition, % at 10 µM; 1,700 tested, under 10 active;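 active means inhibition above 50%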;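 further: median green fluorescence of gated singlet beads compared with DMSO control wells; 0% = DMSO wells and 100% = complete loss of bead fluorescence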
RGS8-Gao single – RGS8-Galphao binding modulators, confirmation, biochemical, multiplexed bead flow cytometry, single concentration; shares compounds with RGS16-Gao; bead-based flow cytometry RGS8-Galphao binding, fluorescence; actives lie on both sides; binding response (% of control), % at 10 µM; hit rate 3% among 1,700; in the data active means binding response below about 72% or above about 130%; inactive means in between;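 further: Galphao activated as GDP AlF4 complex before binding bead RGS8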
RGS7-Gao single – RGS7-Galphao binding modulators, confirmation, biochemical, multiplexed bead flow cytometry, single concentration | shares compounds with RGS16-Gao | response (percent of control binding), % at 10 µM | hit rate 7.8% among 1,700 | bead-based flow cytometry RGS7-Galphao binding; actives lie on both sides; in the data active means response below about 75% or above about 130%; inactive means in between;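 further: fluorescent Galphao activated with GDP and aluminum fluoride binding bead-coupled RGS7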
RGS16-Gao conf – modulators of RGS16-Galphao protein binding, confirmation, biochemical, single concentration, multiplexed bead flow cytometry. bead-based flow cytometry; actives lie on both sides. AID 1838, 2009. hit rate 4% among 1,700. shares compounds with RGS16-Gao. response (% of control binding), % at 10 µM; in the data active means response below about 74% or above about 130%; inactive means in between;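 further: Galphao activated as the GDP aluminium fluoride complex binding bead-coupled RGS16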
RGS4-Gao confirm – modulators of RGS4-Galphao protein binding, confirmation, biochemical, single concentration, multiplexed bead flow cytometry. shares compounds with RGS16-Gao. actives lie on both sides. binding response (% of control), % at 10 µM. hit rate 4% among 1,700. AID 1840, 2009; in the data active means binding response below about 74% or above about 130%; inactive means in between
RGS19-Gao single – regulators of RGS19-Galphao binding, confirmation, biochemical, single point, multiplexed bead flow cytometry | shares compounds with RGS16-Gao | AID 1841, 2009 | bead-based flow cytometry RGS19-Galphao binding; actives lie on both sides | hit rate 5% among 1,700 | response (percent of control binding), % at 10 µM; in the data active means response below about 50% or above about 160%; inactive means in between;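 further: 100% = no compound control and 0% = blank background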
Numbers without * were called inactive; i = inactive; u = inconclusive; x = not tested or not shown; [ ] = dose if it differs, or a comment. This is a sample that favours compounds with a hit; in the whole collection about 1.2% have one here. Unless noted, how the calls were made is not given here.

SMILES	RGS16-Gao	RGS7-Gao	RGS8-Gao	Avidin bead fluor	RGS4-Gao reg	GSH fluor	Avidin counter	RGS8-Gao single	RGS7-Gao single	RGS16-Gao conf	RGS4-Gao confirm	RGS19-Gao single	others
Cc1cccc(N2CCN(Cc3cc(=O)n4ccsc4n3)CC2)c1C	96	96	100	7	96	21	x	x	x	x	x	x
S=C(NCc1ccccc1)N1CCCCC1	89	89	93	10	90	19	x	x	x	x	x	x
COc1ccc(OC)c(NC(=O)Nc2nnc(N3CCC(C)CC3)s2)c1	40	43*	58*	3	40*	13	0	109	108	118	106	108
CC(C)c1onc(C(=O)NCc2ccccc2)c1[N+](=O)[O-]	72	98	92	2	99	9	x	x	x	x	x	x
Cc1ccc(NC(=S)Nc2ccc(C(C)C)cc2)cc1S(=O)(=O)N1CCCCCC1	102	109	98	5	98	12	x	x	x	x	x	x
COc1cc(C(=O)N/N=C/c2ccccn2)cc(OC)c1OC	12*	u	13*	0	20*	11	-2	101	105	101	102	107
CCc1cccc(CC)c1NC(=O)COC(=O)c1cccc(S(=O)(=O)N2CCc3ccccc3C2)c1	102	98	101	3	101	17	x	x	x	x	x	x
Cc1sc2nc(C(C)Sc3n[nH]c(N)n3)[nH]c(=O)c2c1C (stereo not drawn)	97	u	100	11	98	13	x	x	x	x	x	x
O=C(CCc1ccccc1)NNC(=O)c1ccc(NC(=O)c2ccccc2)cc1	2.7*	85	77	4	82	10	-2	99	91	96	94	92	RGS4-Gao HTS=82*
CC1CC(=O)Nc2ccccc2N1C(=O)Nc1ccc(F)cc1 (stereo not drawn)	x	x	94	x	x	x	0	101	99	99	99	97
c1ccc(N(c2ccccc2)c2nc(-n3ccnc3)nc(-n3ccnc3)n2)cc1	x	x	x	x	x	43	0	101	101	102	101	113
COc1ccc(OC)c(/C(O)=C/C(=O)C(=O)Nc2cc(C)ccc2OC)c1	710	68	82	-1	49*	29	0	89	75*	87	84	127
O=C1CCCC2=C1C(c1cccs1)n1ncnc1N2 (stereo not drawn)	142	163*[activator]	105	80*	202*[activator]	25	-1	93	61*	72*	74*	40*
COc1ccc(-n2ncc3c(=O)n(CC(=O)Nc4ccc(S(=O)(=O)N5CCOCC5)cc4)cnc32)cc1	97	97	99	3	99	11	x	x	x	x	x	x
CCOC(=O)c1c(C)[nH]c(C(=O)CSc2nnc(-c3ccncc3)n2CC)c1C	105	100	99	13	101	36	x	x	x	x	x	x
CN=c1scc(-c2ccccc2F)n1/N=C(\C)c1cccnc1	101	u	101	12	101	15	x	x	x	x	x	x
COc1ccc(C2c3c(oc4ccc(Cl)cc4c3=O)C(=O)N2CCN2CCOCC2)cc1 (stereo not drawn)	91	u	96	4	91	x	x	x	x	x	x	x
Cc1ccc(-c2nc3ccccc3nc2NN)cc1	101	u	99	7	102	x	x	x	x	x	x	x
N#Cc1cc(C(=O)c2ccccc2O)cn(-c2nccs2)c1=O	22	66	58*	5	57	18	1	106	104	105	102	115	RGS4-Gao HTS=57*
Cc1sc2nc(CN3CCOCC3)nc(N3CCOCC3)c2c1C	413	117	143*[activator]	4	116	73	0	104	105	103	103	102	RGS4-Gao HTS=116*
O=C(Nc1ccccc1SCC1CSc2nc3ccccc3c(=O)n21)c1ccccc1Cl (stereo not drawn)	x	x	x	x	x	17	2	100	75*	87	87	51
COc1ccc(NC(=S)N2CCN(CCN3C(=O)c4cccc5cccc(c45)C3=O)CC2)cc1	102	u	101	10	104	14	x	x	x	x	x	x
COC(=O)c1cccc(NC(=O)c2nn(C(C)C)c(=O)c3ccccc23)c1	99	99	99	8	104	11	x	x	x	x	x	x
COc1ccc(NC(C)=O)cc1NC(=O)CN1CCN(C(=O)c2ccco2)CC1	i	123	153*[activator]	2	130	32	1	109	112	112	110	121	RGS4-Gao HTS=130*
Cc1cc(=O)[nH]c(SCC(=O)NC2CCCc3ccccc32)n1 (stereo not drawn)	115	u	111	6	117	x	x	x	x	x	x	x
O[C@@H]1C2CCCC1[C@]1(O)CCCCC1C2 (stereo partly drawn)	113	101	102	11	102	33	x	x	x	x	x	x
Cc1ccc(S(=O)(=O)N2CCN(C(=O)c3cccc(F)c3)CC2)cc1	107	264*[activator]	94	172*	125	27	1	98	92	93	94	93	RGS4-Gao HTS=125*
COc1ccc(N2CCN(C(CNC(=O)OCc3ccccc3)c3ccco3)CC2)cc1 (stereo not drawn)	189*[activator]	106	124	13	104	17	3	103	99	101	100	98	RGS4-Gao HTS=104*
O=C(Nc1ccc2c(c1)OCO2)N1CCN(c2ccccc2Cl)CC1	100	99	100	14	103	14	x	x	x	x	x	x
CCc1cccc(CC)c1NC(=O)C1CC(=O)N(c2ccc3c(c2)OCCO3)C1 (stereo not drawn)	-578*	88	107	2	86	8	x	x	x	x	x	x	RGS4-Gao HTS=86*

Screening data as filed in PubChem.
